Measured values as given in PubChem BioAssay (NCATS).
Inconclusive results are not listed. The source made the active and inactive calls. Calls come from the whole dose curve; as a rule, active = well fitted curve in the direction sought with a large enough effect; inconclusive = small, poorly fitted or top-dose-only effect, or another doubt; inactive = no such curve, though single readings can be large; an effect the other way counts as inactive or inconclusive.

Experiment: qHTS to identify inhibitors of the type 1 interferon - major histocompatibility complex class I in skeletal muscle: primary screen against the NCATS Pharmaceutical Collection (AID 1347407);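 note: luminescence of HiBiT knocked into endogenous HLA-B as interferon-induced MHC class I level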
Conditions: human skeletal muscle cells, IFN-b-induced MHC-I HiBiT luminescence, 24 h; series mostly up to 92.2 µM
Procedure, shortened: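 HLA-B HiBiT myoblasts, dexamethasone-free growth medium + 4 ng/ml IFN-b; compounds pinned 1 h after seeding, […] from 46 uM; 24 h, 37 C, 5% CO2; lytic HiBiT detection, 10 min RT, luminescence.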

Row | Compound | outcome
1 | CCO/N=C(\CC)C1=C(O)CC(c2c(C)cc(C)cc2C)CC1=O (stereo not drawn) | inactive
2 | O=C(O)c1cc(Oc2ccc(C(F)(F)F)cc2Cl)ccc1[N+](=O)[O-] | inactive
3 | COc1ccc(C(c2ccc(OC)cc2)C(Cl)(Cl)Cl)cc1 | inactive
4 | Fc1cc(Br)ccc1CBr | inactive
5 | Nc1ccc([N+](=O)[O-])cc1 | inactive
6 | COc1nn(CSP(=S)(OC)OC)c(=O)s1 | inactive
7 | CC(C)(C)C(O)C(Oc1ccc(Cl)cc1)n1cncn1 (stereo not drawn) | inactive
8 | O=C(O)C(Cl)Cl | inactive
9 | O=[N+]([O-])c1c2ccccc2cc2ccccc12 | inactive

Experiment: qHTS for inhibitors of adenylyl cyclases using a fission yeast platform: a pilot screen against the NCATS LOPAC library (AID 1347410)
Conditions: S. pombe CHP2027, fbp1-GFP fluorescence, 18 h; series mostly up to 57.5 µM
Procedure, shortened: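 Read-out: fbp1-GFP fluorescence by laser scanning cytometry (488 nm laser), a gain of signal when AC/cAMP-PKA signalling is inhibited. Strain CHP2027 expressing AC9, GNAS and PDE4D2; compounds at up to 57 µM; 18 h, 30C.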

Row | Compound | outcome
10 | COc1ccc2c(c[n+](C)c3c4cc5c(cc4ccc23)OCO5)c1OC | inactive
11 | Cc1nccc2c1[nH]c1ccccc12 | inactive
12 | c1ccc(CCCN2CCN(CCOC(c3ccccc3)c3ccccc3)CC2)cc1 | inactive
13 | CN[C@@H]1C[C@@H](c2ccc(Cl)c(Cl)c2)c2ccccc21 | inactive
